Our source for the growth values is PubChem BioAssay (NCI).

About 83,000 compounds went through this panel and 20% of them were active in at least one assay; those are over-represented in the sample as a whole.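 Interpretation: 100, growth as untreated; towards 0, rising growth inhibition; 0, no net growth; 0 to -100, cell death. Compounds scoring below 10 were considered active.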 A number with no mark means an inactive call. The source made the active and inactive calls.

One assay relates to OVCAR-8 ovarian. In words: NCI-60 one-dose screen, 48 h (100 = growth as untreated, 0 = no growth, -100 = all killed). Conditions: 10 µM unless noted.
On to `C[n+]1cccc(NC(=O)c2ccc3ccc4ccc(C(=O)Nc5ccc[n+](C)c5)nc4c3n2)c1`, for which the growth was 62.5%.

For the compound `Cc1ccc(S(=O)(=O)N/N=C2\CC3CCC2(C)C3(C)C)cc1` (stereo not given), the growth was 88.8%.

Take `CCOC(=O)c1nn(C2CCCCO2)c2ccc(NC(=O)Cn3nnc4ccccc43)cc12` (stereo not given): the growth is 101%.

For the compound `Cn1cc(-c2nnc(-c3cn(C)c4ncc(Br)cc34)o2)c2ccccc21`, the growth is 93.4%.

Turning to `O=C(Nc1ccc(Oc2ccc(F)cc2)c(Cl)c1)c1cccnn1`, the growth is 71.3%.

`Cc1ccc2c(n1)C(=O)C(Cl)=C(Nc1ccc(N3CCN(C)CC3)cc1)C2=O`: the growth was -62.6% (active).

For the compound `c1cc2ccc1CNCCN1CCNCc3ccc(cc3)Oc3ccc(cc3)CNCCN(CCNCc3ccc(cc3)O2)CCNCc2ccc(cc2)Oc2ccc(cc2)CNCC1`, the growth is -7.54% (active).

On to `Cc1ccc(-c2cn(C/C=C3\C=CN(S(=O)(=O)c4ccccc4)CC3)nn2)cc1`, for which the growth was 100%.

Turning to `CCCCCCCCN(CCCCCCCC)CC(O)c1ccc(Cl)c(C)c1Cl` (stereo not given), the growth is 93.6%.

For the next assay, the system named is OVCAR-5 ovarian. The description is as above. To be noted: 10 µM unless noted.
Consider `N#C/C(C(=O)c1ccccc1)=C1/C(=O)Nc2ccc(F)cc21`, for which the growth is 106%.

Consider `C=C(C)[C@@H]1CC[C@]2(C(=O)NCCCN)CC[C@]3(C)[C@H](CC[C@@H]4[C@@]5(C)CC[C@H](O)C(C)(C)[C@@H]5CC[C@]43C)[C@@H]12`, for which the growth is -47.7% [100 µM] (active).

With `O=C1/C(=C\c2cn(CC(O)CN3CCCCC3)c3ccccc23)c2ccccc2N1c1c(Cl)cccc1Cl` (stereo not given), the growth is -92.7% (active).

Turning to `COc1ccc(OC)c([N+](=O)[O-])c1C(=O)CNC(C)=O`, the growth was 99.9%.

As for `Nc1cccc2c1C(=O)c1cccc(NC(=O)c3ccccc3)c1C2=O`, the growth was 57.6%.

Turning to `CCNc1cc2c(cc1Br)-c1ccccc1C2=O`, the growth was 115%.

Turning to `CCOc1cccc2c(NC(C)CCCN(CC)CC)c(C)cnc12` (stereo not given), the growth is 106%.

`COc1cc(/C=C/C(=O)/C=C/c2ccc(-n3ccnc3C)cc2)ccc1O`: the growth is 101%.

Regarding `COc1cc(-c2nc(SCCC(C)C)nc(Nc3ccccc3)c2C#N)cc(OC)c1OC`, the growth was 99.4%.

In the case of `CN(C)C(=S)Sc1ccc([N+](=O)[O-])cc1[N+](=O)[O-]`, the growth was 72.9%.

`Nc1ccc(Cl)c([N+](=O)[O-])c1`: the growth was 86%.

Regarding `CCCCCCCCCCCCNC(=S)N/N=C/c1ccccc1O`, the growth was 99.1%.

In the case of `COc1cccc(-c2[nH]c(=S)ncc2C(=O)c2ccccc2)c1`, the growth is 93.8%.

With `O=C(N=c1n(-c2ccccc2)nc2n1CCN2C1=NCCN1C(=O)c1ccc(Cl)cc1)c1ccc(Cl)cc1`, the growth is 88.8%.

Consider `COc1cc2c(=O)[nH]c3cc([N+](=O)[O-])ccc3c2cc1[N+](=O)[O-]`, for which the growth is 74.1%.

Turning to `O=C(Nc1cccc2ccccc12)c1cc2ccccc2cc1O`, the growth was 105%.

Consider `Cc1ccc(N)c(O)c1`, for which the growth was 108%.

For `CCOC(=O)CCC[P+](c1ccccc1)(c1ccccc1)c1ccccc1`, the growth was 95.1%.

With `CCN(CC)c1cc(N)c(Cc2c(N)cc(N(CC)CC)cc2Cl)c(Cl)c1`, the growth is 92.3%.

As to `CSc1nc(N)c(N=Nc2ccc(S(=O)(=O)Nc3nnc(C)s3)cc2)c(=O)[nH]1`, the growth is 113%.

For `CC1(C)C(=O)/C(=C\c2cccnc2)C[C@]2(C)[C@H]3CC[C@@H]4[C@H]5[C@H](C(=O)/C=C/c6cccnc6)CC[C@]5(C(=O)O)CC[C@@]4(C)[C@]3(C)CC[C@@H]12`, the growth was -49% [100 µM] (active).

For the compound `N#CCCc1c[nH]c2ccccc12`, the growth was 102%.

In the case of `C[C@@H]1C[C@H]2C(=O)O[C@@H](C)[C@H](NC(=O)[C@H](Cc3cc(F)cc(F)c3)NC(=O)Nc3ccc(C4CC4)cc3F)C(=O)N3CCC[C@H]3C(=O)N3CCCC[C@H]3C(=O)N[C@@H](C)C(=O)N2C1`, the growth is -2.59% (active).

Take `CCN(CC)CCCC(C)Nc1c2ccc(C)cc2nc2ccc(OC)cc12` (stereo not given): the growth is 76.2%.

Regarding `C#CCNC(=O)CC[C@]1(C)[C@H]2CC[C@@H]3[C@@H]([C@@](C)(O)CCC=C(C)C)CC[C@@]3(C)[C@]2(C)CC[C@H]1C(=C)C`, the growth is 55.6% [100 µM].

`CC1(C)CC[C@]2(C(=O)O)CC[C@]3(C)C(=CC[C@@H]4[C@@]5(C)C/C(=C/c6ccco6)C(=O)C(C)(C)[C@@H]5CC[C@]43C)[C@@H]2C1`: the growth was -64.2% [100 µM] (active).
